Common to all, as to assay: NCI-60 one-dose screen, 48 h (100 = growth as untreated, 0 = no growth, -100 = all killed)
What all share (conditions): 10 µM unless noted

Assay [1] has as its system SR leukemia.
Assay [2] concerns RPMI-8226 leukemia.
For assay [3], the system named is OVCAR-8 ovarian.
Assay [4] deals with OVCAR-5 ovarian.
Assay [5] concerns OVCAR-4 ovarian.
For assay [6], the system named is SK-OV-3 ovarian.
Assay [7] relates to IGROV1 ovarian.
The subject of assay [8] is OVCAR-3 ovarian.
Assay [9] has as its system HS 578T breast.
In assay [10] the test system is NCI/ADR-RES ovarian.
Assay [11] concerns T-47D breast.
Assay [12] has as its system BT-549 breast.
Assay [13] relates to MDA-MB-435 melanoma.
For assay [14], the system named is SW-620 colon.
Assay [15] has as its system MCF7 breast.
Assay [16] has as its system HCT-116 colon.
Assay [17] has as its system HCC-2998 colon.
For assay [18], the system named is KM12 colon.
Assay [19] has as its system MOLT-4 leukemia.

Molecules are shown by their SMILES. The panel holds about 83,000 compounds, 20% with a hit somewhere; the sample as a whole holds those more often.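 Interpretation: 100, growth as untreated; towards 0, rising growth inhibition; 0, no net growth; 0 to -100, cell death. Compounds scoring below 10 were considered active.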 Unmarked numbers belong to inactive results. Active and inactive are the calls of the source.

For nine compounds, growth results are on record in PubChem BioAssay (NCI).

Regarding `c1cnc2[nH]cc(-c3csc(-c4cn(CCCCN5CCOCC5)c5ccccc45)n3)c2c1`, the growth in assay [1] was -20.1% (active); in assay [2], 32.6%; in [3], 60.6%; in assay [4], 72.5%; in assay [5], 74.8%; in assay [6] it was 81.1%. For the same compound, the growth was 34.9% in assay [7]; 59.8% in assay [8]; 54.9% in assay [9]; 69.4% in assay [10]; 36.1% in assay [11]; 79.6% in assay [12]. In addition, the growth in [13] was 24.4%; in [14] it was 18.1%; in [15], 25.1%; in assay [16] it was 40.3%; in [17] it was 56.9%; in assay [18], 24.1%.

For the compound `COc1cc(C=Nc2cccc(Br)c2)ccc1N(CCCl)CCCl`, the growth in assay [1] is 44.1%; in [2] it was 86.2%; in assay [3], 81.6%; in [4], 85.6%; in [5], 93.6%; in [6] it was 71.3%. Also, the growth in [7] was 96.3%; in [8] it was 80.8%; in assay [9], 150%; in assay [10] it was 80.7%; in assay [11], 91.3%; in assay [12], 85.5%. Besides, the growth in assay [13] is 103%; in assay [14], 74.5%; in [15], 66.6%; in [16], 87%; in assay [17], 60.1%; in assay [18] it was 40.6%.

`COc1ccc(C2=CC(c3ccc(OC)c(OC)c3)c3c(c4ccccc4oc3=O)O2)cc1OC` (stereo unspecified): the growth is 11.9% in assay [19]; -48.5% (active) in assay [2]; 36.2% in assay [3]; 60.2% in assay [4]; 42.8% in assay [5]; 25.6% in assay [6]. Also, the growth was -16.3% (active) in assay [8]; -5.68% (active) in [9]; 29% in [10]; 35% in assay [11]; -4.49% (active) in assay [12]; -72.9% (active) in assay [13]. The growth in assay [14] was 18.5%; in assay [15], 11.8%; in assay [16] it was 24.2%; in assay [17], 31.4%; in [18] it was 16.2%.

On to `COC(=O)CC12CC(NC(=O)c3csc([C@@H](C[C@H](C(C)C)N(C)C(=O)[C@@H](NC(=O)[C@H]4CCCCN4C)C(C)C)OC(C)=O)n3)(C1)C2`, for which the growth in assay [1] is 20.1%; in [2] it was 24.4%; in [3] it was 30.5%; in [4], 42.9%; in assay [5], 56.1%; in assay [6], 18.4%. The growth was 26.3% in assay [7]; -34.3% (active) in assay [8]; 45% in [9]; -24.1% (active) in assay [10]; 64.4% in assay [11]; -19.8% (active) in assay [12]. The growth in assay [13] was -39.8% (active); in assay [14], 29%; in [15], 20.4%; in assay [16] it was 9.61% (active); in [17] it was 10.5%; in assay [18], 11.1%.

`CCOP1(=O)CC(C)=C(Cl)C(P(=O)(OCC)OCC)C1` (stereo unspecified): the growth was 106% in assay [19]; 107% in [2]; 84.3% in assay [3]; 82.9% in [4]; 92.4% in assay [5]; 98.8% in assay [6]. In addition, the growth is 94.5% in [8]; 103% in [9]; 85.8% in [10]; 96.4% in [11]; 112% in assay [12]; 97.3% in [14]. In addition, the results for the growth in [16], in assay [17] and in [18] were 107%, 86.3% and 114%, respectively.

With `C[C@]12CCc3nc(Nc4ccccc4F)sc3C1=CC[C@@H]1[C@@H]2CC[C@]2(C)C(=O)CC[C@@H]12`, the growth in assay [1] is 11.4%; in [2], 15%; in assay [3] it was 70.8%; in [4], 76.5%; in assay [5], 73.9%; in [6], 72.6%. The growth is 61.8% in assay [7]; 29.2% in [8]; 67.8% in assay [9]; 73.9% in assay [10]; 37.5% in assay [11]; 66.2% in assay [12]. Besides, the growth is 52.5% in [13]; -12.6% (active) in assay [14]; 12.5% in assay [15]; -22.4% (active) in assay [16]; 80.1% in assay [17]; 42.5% in [18].

Turning to `CC1(C)N=C(N)N=C(N)N1c1cccc(CCCCc2ccc(Cl)c(S(=O)(=O)F)c2)c1`, the growth in [19] is 38.3%; in assay [2] it was 45.7%; in assay [3], 19.4%; in [4], 49.6%; in assay [5], 50.5%; in assay [6] it was 72.8%. Besides, the growth in assay [8] was 47.1%; in [9], 83.9%; in [10] it was 104%; in [11], 86.6%; in assay [12], 51.8%; in assay [13], 35.8%. Further, the growth in [14] was 30.9%; in assay [15] it was 28.8%; in assay [16], 17.7%; in assay [17], 35.1%; in assay [18] it was 22.3%.

Consider `CCC(=O)Nc1ccc(Cl)c(Cl)c1`, for which the growth is 95.5% in assay [1]; 106% in [2]; 100% in [3]; 92.9% in assay [4]; 118% in assay [5]; 104% in [6]. Moreover, the growth is 104% in assay [7]; 107% in assay [8]; 110% in assay [9]; 102% in assay [10]; 87.3% in [11]; 113% in assay [12]. The growth was 107% in assay [13]; 101% in assay [14]; 93.1% in assay [15]; 99.1% in [16]; 93.9% in assay [17]; 99.9% in [18].

`C=CC1=C[C@@H]2[C@@H]3O[C@]4(CC[C@H](O4)[C@@H](C)C[C@@H](O)C3=O)C[C@H](O)C3=NCC[C@@]32CC1`: the growth in assay [19] was 0.671% (active); in [2], -15.9% (active); in [3], -12.3% (active); in [4], -24% (active); in assay [5] it was -38.8% (active); in assay [6], -4.99% (active). The growth was -28.4% (active) in [7]; -29.6% (active) in assay [9]; -15.3% (active) in [10]; -14.6% (active) in assay [11]; -31.9% (active) in assay [12]; -92.9% (active) in assay [13]. Further, the growth in assay [14] was -11.3% (active); in assay [15] it was -11.8% (active); in [16] it was -22.8% (active); in assay [17] it was -81.2% (active); in assay [18] it was -33.4% (active).
